The supplement of paper PMC4466140

Tests used:
Assay in all cases: SPOT peptide array binding signal intensity (averaged, normalized) (arbitrary units (background-subtracted, floor 0; scale differs between SH3 domains)); higher = stronger binding of the SH3 domain to the peptide
[1] = target: CaNbp2
In short: (§1)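 SH3 domains from four yeast species were expressed as GST fusions in E. coli BL21(DE3) and purified on glutathione Sepharose. Each was incubated at 10 μg/ml overnight at 4°C in TBS-based blocking buffer on cellulose membranes bearing synthetic 15-mer peptides, in which serines replaced cysteines. Bound protein was detected with anti-GST antibody, an HRP anti-mouse secondary and luminol, then imaged and quantified with Genespotter. The binding signal is the normalized, background-subtracted spot intensity averaged over replicates, in arbitrary units that are not the same from one domain to another.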

[2] = target: CaRvs167
In short: as §1

[3] = target: CaRvs167-3
In short: as §1

[4] = target: CaSho1
In short: as §1

[5] = target: CaSla1-D1-D2
In short: as §1

[6] = target: CaSla1-D3
In short: as §1

[7] = target: ScAbp1
In short: as §1

[8] = target: ScBbc1
In short: as §1

[9] = target: ScBem1-D1
In short: as §1

[10] = target: ScBzz1-D1
In short: as §1

[11] = target: ScBzz1-D2
In short: as §1

[12] = target: ScCyk3
In short: as §1

[13] = target: ScFus1
In short: as §1

[14] = target: ScHof1
In short: as §1

[15] = target: ScHse1
In short: as §1

[16] = target: ScLsb1
In short: as §1

[17] = target: ScLsb2
In short: as §1

[18] = target: ScLsb3
In short: as §1

[19] = target: ScLsb4
In short: as §1

[20] = target: ScMyo3
In short: as §1

[21] = target: ScMyo5
In short: as §1

[22] = target: ScNbp2
In short: as §1

[23] = target: ScPex13
In short: as §1

[24] = target: ScRvs167
In short: as §1

[25] = target: ScSho1
In short: as §1

[26] = target: ScSla1-D1-D2
In short: as §1

[27] = target: ScSla1-D3
In short: as §1

[28] = target: SpAbp1-D1
In short: as §1

[29] = target: SpBbc1
In short: as §1

[30] = target: SpBzz1-D1
In short: as §1

[31] = target: SpBzz1-D2
In short: as §1

[32] = target: SpCyk3
In short: as §1

[33] = target: SpHof1
In short: as §1

[34] = target: SpHof1-2
In short: as §1

[35] = target: SpHof1-3
In short: as §1

[36] = target: SpHse1
In short: as §1

[37] = target: SpLsb1
In short: as §1

[38] = target: SpLsb4
In short: as §1

[39] = target: SpMyo1
In short: as §1

[40] = target: SpNbp2
In short: as §1

[41] = target: SpPex13
In short: as §1

[42] = target: SpRvs167
In short: as §1

[43] = target: SpSla1-D1-D2
In short: as §1

[44] = target: SpSla1-D3
In short: as §1

[45] = target: AgAbp1
In short: as §1

[46] = target: AgBbc1
In short: as §1

[47] = target: AgBem1-D1
In short: as §1

[48] = target: AgBzz1-D1
In short: as §1

[49] = target: AgBzz1-D2
In short: as §1

[50] = target: AgCyk3
In short: as §1

[51] = target: AgFus1
In short: as §1

[52] = target: AgHof1
In short: as §1

[53] = target: AgHse1
In short: as §1

[54] = target: AgLsb1
In short: as §1

[55] = target: AgLsb4
In short: as §1

[56] = target: AgMyo5
In short: as §1

[57] = target: AgNbp2
In short: as §1

[58] = target: AgRvs167
In short: as §1

[59] = target: AgSho1
In short: as §1

[60] = target: AgSla1-D1-D2
In short: as §1

[61] = target: AgSla1-D3
In short: as §1

[62] = target: CaAbp1-D1
In short: as §1

[63] = target: CaAbp1-D2
In short: as §1

[64] = target: CaBbc1
In short: as §1

[65] = target: CaBem1-D1
In short: as §1

[66] = target: CaBzz1-D1
In short: as §1

[67] = target: CaBzz1-D2
In short: as §1

[68] = target: CaCyk3
In short: as §1

[69] = target: CaFus1
In short: as §1

[70] = target: CaHof1
In short: as §1

[71] = target: CaHse1
In short: as §1

[72] = target: CaLsb1
In short: as §1

[73] = target: CaLsb4
In short: as §1

[74] = target: CaMyo5
In short: as §1

B1: unnamed (peptide)
chain: KRNRLKILLPFLEQS
B1 was tested, and the “SPOT peptide array binding signal intensity” value [1] was 742, the “SPOT peptide array binding signal intensity” value [2] was 61.5 and the “SPOT peptide array binding signal intensity” value [3] was 828. The “SPOT peptide array binding signal intensity” value [4] was 1220, the “SPOT peptide array binding signal intensity” value [5] was 5 and the “SPOT peptide array binding signal intensity” value [6] was 136. For the same binder, the “SPOT peptide array binding signal intensity” value [7] was 54, the “SPOT peptide array binding signal intensity” value [8] was 2.5 and the “SPOT peptide array binding signal intensity” value [9] was 74. For the same binder, the “SPOT peptide array binding signal intensity” value [10] was 20.5, the “SPOT peptide array binding signal intensity” value [11] was 53 and the “SPOT peptide array binding signal intensity” value [12] was 102. For the same binder, the “SPOT peptide array binding signal intensity” value [13] was 1980, the “SPOT peptide array binding signal intensity” value [14] was 1.5 and the “SPOT peptide array binding signal intensity” value [15] was 2110. The “SPOT peptide array binding signal intensity” value [16] was 3, the “SPOT peptide array binding signal intensity” value [17] was 5 and the “SPOT peptide array binding signal intensity” value [18] was 145. For the same binder, the “SPOT peptide array binding signal intensity” value [19] was 9.5, the “SPOT peptide array binding signal intensity” value [20] was 2.5 and the “SPOT peptide array binding signal intensity” value [21] was 2.25. The “SPOT peptide array binding signal intensity” value [22] was 130, the “SPOT peptide array binding signal intensity” value [23] was 0.25 and the “SPOT peptide array binding signal intensity” value [24] was 18.2. The “SPOT peptide array binding signal intensity” value [25] was 1290, the “SPOT peptide array binding signal intensity” value [26] was 122 and the “SPOT peptide array binding signal intensity” value [27] was 3.25. The “SPOT peptide array binding signal intensity” value [28] was 114, the “SPOT peptide array binding signal intensity” value [29] was 1.5 and the “SPOT peptide array binding signal intensity” value [30] was 90. The “SPOT peptide array binding signal intensity” value [31] was ≤ 0, the “SPOT peptide array binding signal intensity” value [32] was 3 and the “SPOT peptide array binding signal intensity” value [33] was 142. For the same binder, the “SPOT peptide array binding signal intensity” value [34] was 14, the “SPOT peptide array binding signal intensity” value [35] was 624 and the “SPOT peptide array binding signal intensity” value [36] was 1780. For the same binder, the “SPOT peptide array binding signal intensity” value [37] was 1.5, the “SPOT peptide array binding signal intensity” value [38] was 56 and the “SPOT peptide array binding signal intensity” value [39] was 5.5. The “SPOT peptide array binding signal intensity” value [40] was 443, the “SPOT peptide array binding signal intensity” value [41] was 21 and the “SPOT peptide array binding signal intensity” value [42] was 7.5. For the same binder, the “SPOT peptide array binding signal intensity” value [43] was ≤ 0 and the “SPOT peptide array binding signal intensity” value [44] was 11.

B2: unnamed (peptide)
chain: YLTRPLPSTPNEDSR
In the case of B2, the “SPOT peptide array binding signal intensity” value [45] is reported as 7, the “SPOT peptide array binding signal intensity” value [46] is reported as 39.5 and the “SPOT peptide array binding signal intensity” value [47] is reported as ≤ 0. The “SPOT peptide array binding signal intensity” value [48] was 17.5, the “SPOT peptide array binding signal intensity” value [49] was ≤ 0 and the “SPOT peptide array binding signal intensity” value [50] was 42. The “SPOT peptide array binding signal intensity” value [51] was ≤ 0, the “SPOT peptide array binding signal intensity” value [52] was 13.2 and the “SPOT peptide array binding signal intensity” value [53] was ≤ 0. For the same binder, the “SPOT peptide array binding signal intensity” value [54] was 96, the “SPOT peptide array binding signal intensity” value [55] was 853 and the “SPOT peptide array binding signal intensity” value [56] was 2.25. The “SPOT peptide array binding signal intensity” value [57] was ≤ 0, the “SPOT peptide array binding signal intensity” value [58] was 404 and the “SPOT peptide array binding signal intensity” value [59] was 1790. The “SPOT peptide array binding signal intensity” value [60] was 1, the “SPOT peptide array binding signal intensity” value [61] was ≤ 0 and the “SPOT peptide array binding signal intensity” value [62] was 11. For the same binder, the “SPOT peptide array binding signal intensity” value [63] was 7, the “SPOT peptide array binding signal intensity” value [64] was 134 and the “SPOT peptide array binding signal intensity” value [65] was ≤ 0. The “SPOT peptide array binding signal intensity” value [66] was 42, the “SPOT peptide array binding signal intensity” value [67] was 12.5 and the “SPOT peptide array binding signal intensity” value [68] was 8. For the same binder, the “SPOT peptide array binding signal intensity” value [69] was ≤ 0, the “SPOT peptide array binding signal intensity” value [70] was 69.8 and the “SPOT peptide array binding signal intensity” value [71] was 28.5. The “SPOT peptide array binding signal intensity” value [72] was ≤ 0, the “SPOT peptide array binding signal intensity” value [73] was 406 and the “SPOT peptide array binding signal intensity” value [74] was ≤ 0. For the same binder, the “SPOT peptide array binding signal intensity” value [1] was ≤ 0, the “SPOT peptide array binding signal intensity” value [2] was 144 and the “SPOT peptide array binding signal intensity” value [3] was ≤ 0. For the same binder, the “SPOT peptide array binding signal intensity” value [4] was 1020, the “SPOT peptide array binding signal intensity” value [5] was ≤ 0 and the “SPOT peptide array binding signal intensity” value [6] was ≤ 0. For the same binder, the “SPOT peptide array binding signal intensity” value [7] was 3.5, the “SPOT peptide array binding signal intensity” value [8] was 5 and the “SPOT peptide array binding signal intensity” value [9] was ≤ 0. For the same binder, the “SPOT peptide array binding signal intensity” value [10] was 6.5, the “SPOT peptide array binding signal intensity” value [11] was 14 and the “SPOT peptide array binding signal intensity” value [12] was ≤ 0. For the same binder, the “SPOT peptide array binding signal intensity” value [13] was ≤ 0, the “SPOT peptide array binding signal intensity” value [14] was 9.5 and the “SPOT peptide array binding signal intensity” value [15] was ≤ 0. For the same binder, the “SPOT peptide array binding signal intensity” value [16] was 20, the “SPOT peptide array binding signal intensity” value [17] was 2.5 and the “SPOT peptide array binding signal intensity” value [18] was 3260. For the same binder, the “SPOT peptide array binding signal intensity” value [19] was 706, the “SPOT peptide array binding signal intensity” value [20] was 3 and the “SPOT peptide array binding signal intensity” value [21] was ≤ 0. The “SPOT peptide array binding signal intensity” value [22] was ≤ 0, the “SPOT peptide array binding signal intensity” value [23] was 992 and the “SPOT peptide array binding signal intensity” value [24] was 417. The “SPOT peptide array binding signal intensity” value [25] was 3780, the “SPOT peptide array binding signal intensity” value [26] was 17.5 and the “SPOT peptide array binding signal intensity” value [27] was 1. For the same binder, the “SPOT peptide array binding signal intensity” value [28] was ≤ 0, the “SPOT peptide array binding signal intensity” value [29] was ≤ 0 and the “SPOT peptide array binding signal intensity” value [30] was 74.5.
